In PubChem BioAssay (NCI):
About 83,000 compounds went through this panel and 20% of them were active in at least one assay; those are over-represented in the sample as a whole.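 Testing used 96-well plates and a 48-hour single-concentration exposure. Example: -40 means 40% of the starting cells died.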 Activity calls are given as the source filed them. How the source made its calls: active means growth percent below 10; inactive means the rest.

Key:
Assay in all cases: NCI-60 one-dose screen, 48 h (100 = growth as untreated, 0 = no growth, -100 = all killed)
Settings in all cases: 10 µM
[1] = test system: DU-145 prostate
[2] = test system: K-562 leukemia
[3] = test system: MALME-3M melanoma
[4] = test system: MDA-MB-231 breast
[5] = test system: RXF 393 renal
[6] = test system: SF-268 CNS
[7] = test system: SF-295 CNS
[8] = test system: SF-539 CNS
[9] = test system: UACC-257 melanoma
[10] = test system: M14 melanoma

Measured: growth

O=C(c1ccc(Cl)cc1)C1[C@H](c2ccc(Br)cc2)[C@@H](c2ccccc2)NC12C(=O)Nc1ccccc12 (some centres not stated)
active: [2] -15.7% | [3] -35.9% | [4] -60.1% | [5] -59.8% | [7] -54.5% | [8] -57.7% | [9] -2.88%
inactive: [1] 12.4% | [6] 12.1% | [10] 29.4%

N#Cc1c(-c2ccc(F)cc2)nc(SCc2ccc(F)cc2)nc1N1CCOCC1
inactive: [1] 77.8% | [2] 83.8% | [3] 58.6% | [4] 50.5% | [5] 41.6% | [6] 43.4% | [7] 36.9% | [8] 49% | [9] 77.1% | [10] 92.2%

O=C(Cc1ccc2c(c1)CN(C1CCC(=O)NC1=O)C2=O)NCc1cccc2ccccc12 (configuration not stated)
inactive: [9] 32.5%
active: [1] -7% | [2] 8.3% | [3] -72.2% | [4] -47.5% | [6] -8.53% | [7] -8.76% | [8] -23.3%

CCOc1ccc(Nc2nc3ccccc3nc2Nc2ccc(OCC)cc2)cc1
inactive: [1] 45.1% | [2] 30.2% | [3] 83.7% | [4] 67.7% | [6] 40% | [7] 43.3% | [8] 80.8% | [9] 75%

O=C(N=Nc1c(O)[nH]c2ccc(Br)cc12)c1ccc2nc(-c3ccccc3)[nH]c2c1
active: [1] -60.5% | [2] 1.09% | [3] -99.2% | [4] -97.5% | [5] -79.7% | [6] -53.3% | [7] -81.9% | [8] -97.9% | [9] -19.9% | [10] -85.9%

COc1ccc(/C=N/N=C(\C)c2ccc3c(c2)Nc2ccccc2S3)cc1O
inactive: [1] 62.7% | [2] 25.7% | [3] 55.1% | [4] 65.3% | [6] 57.2% | [7] 45.1% | [8] 67.2% | [9] 27.6%

COc1ccc(C(=O)/C=C/c2cc(F)cc(C(F)(F)F)c2)cc1S(N)(=O)=O
active: [2] 5.44% | [3] -64.2% | [4] -90.5% | [7] -47.5% | [8] -77.8% | [9] -9.77%
inactive: [1] 14.1% | [6] 20.8%

CCOC(=O)C1=C(N)N(c2ccccc2)C2=C(C(=O)CC(C)(C)C2)C1c1ccc(Cl)cc1 (configuration not stated)
inactive: [1] 58.3% | [2] 18.3% | [3] 15.9% | [4] 53% | [6] 58% | [7] 21.3% | [8] 36.2% | [9] 28%

O=c1oc2ccccc2cc1-c1csc(N=Nc2c(O)[nH]c3ccc(Br)cc23)n1
inactive: [1] 94.2% | [2] 103% | [3] 56.3% | [4] 56.5% | [6] 51.2% | [7] 39.5% | [8] 35.6% | [9] 105% | [10] 97.5%

O=C(/C=C/Nc1ccc(F)cc1F)c1ccc2c(c1)Nc1ccccc1S2
inactive: [1] 89.4% | [2] 28.6% | [3] 66.1% | [4] 77.5% | [6] 82.2% | [7] 65.3% | [8] 62.4% | [9] 88.2%

CCOc1ccc2ncc(C#Cc3cncc(C(=O)Nc4ccc(CN5CCN(C)CC5)c(C(F)(F)F)c4)c3)n2n1
active: [1] -96.7% | [2] 4.86% | [3] -81.9% | [4] -88.9% | [6] -49.4% | [7] -88.5% | [8] -97.9% | [9] -62.2% | [10] -73%

O=C1CCC(N2Cc3cc(NC(=O)COc4ccccc4)ccc3C2=O)C(=O)N1 (configuration not stated)
inactive: [1] 111% | [2] 93.6% | [3] 19.2% | [4] 25.1% | [6] 87.3% | [7] 71.5% | [8] 78.4% | [9] 110% | [10] 56.3%

O=C(/C=C/Nc1ccccc1)c1ccc2c(c1)Nc1ccccc1S2
inactive: [1] 84.3% | [2] 90.6% | [3] 71.5% | [4] 69.2% | [6] 81.2% | [7] 78.1% | [8] 59.9% | [9] 96.7%

CC(C)(C)c1ccc(NCc2cn(-c3ccc(C(=O)O)cc3)nc2-c2ccc(C#N)cc2)cc1
inactive: [1] 36.1% | [2] 14.8% | [3] 42.9% | [4] 41.9% | [6] 33.9% | [7] 19.2% | [8] 14.3% | [9] 45.5%

OCc1[nH]nc2cc(Nc3ncc4ccc(Br)c(OC5CCC(O)CC5)c4n3)ccc12 (configuration not stated)
active: [3] -63.4% | [4] -10.2% | [6] 7.67% | [7] -49.8% | [8] -83.3% | [9] -18.2% | [10] -58.9%
inactive: [1] 11.6% | [2] 11.4%

O=C(Nc1cccc(C(F)(F)F)c1)c1cncc(C#Cc2cnc3ccc(N4CCOCC4)nn23)c1
active: [1] 0.548% | [2] 9.1% | [3] -29.7% | [4] -8.01% | [6] -31% | [7] -8.57% | [8] -88.1% | [9] 3.22% | [10] -49.3%

O=C(Nc1nc2ccc([N+](=O)[O-])cc2s1)Nc1ccccc1I
active: [2] 4.53% | [3] -5.11% | [4] 0.0164% | [5] -12.7% | [7] -25.8% | [8] -0.233% | [9] -17.8% | [10] 2.29%
inactive: [1] 17.9% | [6] 22%

CN(C)c1ccc(/C=C/c2nc3ccccc3c(=O)n2CC(=O)Nc2ccccc2)cc1
active: [8] -26.8%
inactive: [1] 42.1% | [2] 55.6% | [3] 15.7% | [4] 33.4% | [6] 57.3% | [7] 35.5% | [9] 60.4% | [10] 81.4%

CCCn1c(O)c(N=Nc2nc(-c3cc4ccccc4oc3=O)cs2)c2cc(Br)ccc21
inactive: [1] 101% | [2] 110% | [3] 88% | [4] 89.2% | [6] 89.8% | [7] 85.3% | [8] 85% | [9] 107%

CN(CCF)c1ccc(/C=C/C(=O)c2ccc(N)cc2O)cc1
inactive: [1] 69.6% | [2] 51.4% | [3] 102% | [4] 95.7% | [5] 82.8% | [6] 93.7% | [7] 80.4% | [8] 83.5% | [9] 96.6% | [10] 107%

Cc1ccc(-c2ccc(SCC(=O)Nc3ccc(S(N)(=O)=O)cc3Br)nn2)cc1
active: [4] 1.3%
inactive: [1] 21.5% | [2] 72.4% | [3] 29% | [6] 45.9% | [7] 21.6% | [8] 13.3% | [9] 77.9% | [10] 69.5%

O=C(CNc1nc(-c2ccccc2)cs1)Nc1ccc([N+](=O)[O-])cc1Cl
active: [8] 2.17%
inactive: [1] 54.8% | [2] 12.2% | [3] 24% | [4] 10.8% | [6] 29.6% | [7] 34.2% | [9] 58.5% | [10] 34.4%

COc1ccc(CCN2C(=O)/C(=C/c3csc(C#N)n3)SC2=S)cc1
active: [1] 0.405% | [2] 1.79% | [3] 7.27% | [5] -3.89% | [8] -17.3% | [9] -35.3% | [10] -40.6%
inactive: [4] 15.8% | [6] 33.2% | [7] 77.5%

CC(=O)C1=C(C)NC(SCC(=O)Nc2ccc(S(=O)(=O)Nc3cc(C)on3)cc2)=NC1c1ccccc1 (configuration not stated)
inactive: [1] 109% | [2] 104% | [3] 100% | [4] 110% | [6] 107% | [7] 106% | [8] 101% | [9] 103%

Cc1cc(C)nc(/N=C(\N)Nc2ccc(S(=O)(=O)Nc3nc(C)cc(C)n3)cc2)n1
inactive: [1] 116% | [2] 102% | [3] 110% | [4] 105% | [6] 106% | [7] 98% | [8] 102% | [9] 108%

COC1=C[C@]23CCC(=O)N2CCc2cc4c(cc2[C@@H]3[C@@H]1OC(=O)CCCC(C)C)OCO4
inactive: [1] 84.2% | [2] 17.6% | [4] 98.5% | [6] 133% | [7] 69.9% | [8] 11.3% | [9] 78.9% | [10] 57.1%
active: [3] 4.86%

COc1ccc(OC)c(-c2cc(-c3c[nH]c4ccccc34)nc(N)c2C#N)c1
inactive: [1] 13% | [4] 12.8% | [9] 22.4%
active: [2] 8.61% | [3] -3.02% | [6] 9.75% | [7] -69.4% | [8] -60.3% | [10] -8.47%

Cc1noc2c(Cc3ccccc3)nn(CC(=O)N/N=C/c3ccc(Br)cc3)c(=O)c12
inactive: [1] 61.1% | [2] 87.2% | [3] 64.9% | [4] 20.6% | [6] 75.5% | [7] 50.6% | [8] 74.4% | [9] 101%

CN(C(=O)c1ccc(C(C)(C)C)cc1)c1sc2c(c1C#N)CCC(=O)C2
active: [3] -6.14% | [4] -74.4% | [7] -0.987% | [8] -86.1%
inactive: [1] 80.7% | [2] 11.7% | [6] 18.5% | [9] 97%

CC(=O)Nc1ccc(-c2cn(-c3cccc(C(=O)Nc4cccc(OC(F)(F)F)c4)c3)nn2)cn1
inactive: [1] 84.4% | [2] 61.8% | [3] 26.4% | [4] 97.4% | [6] 86.3% | [7] 87.4% | [8] 84.3% | [9] 89.8%
